Source: PubChem BioAssay (NCI)
This is part of a sample that, as a whole, favours compounds with a hit. Of some 83,000 tested, about 20% had one in any assay.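 Growth was measured after 48 h exposure to one concentration of compound in 96-well plates. Values under 10 count as active.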 Values without a mark were called inactive. Active and inactive are the calls of the source.

tested on: HL-60(TB) leukemia; assay: NCI-60 one-dose screen, 48 h (100 = growth as untreated, 0 = no growth, -100 = all killed); details: 10 µM unless noted

Row | SMILES | growth
1 | Cc1cn(-c2cc(NC(=O)c3ccc(C)c(Nc4nccc(-c5cnccn5)n4)c3)cc(C(F)(F)F)c2)cn1 | 33.4%
2 | C[n+]1c2ccccc2nc2c(N)cc(N)cc21 | 74.7%
3 | O=C(O)CCNC1CCCCC1 | 97.5%
4 | C/C(=N\Nc1ccc(Cl)cn1)c1ccccn1 | -27.4% (active)
5 | O=[N+]([O-])c1ccccc1/C=N\NC(=S)N/N=C/c1ccccc1[N+](=O)[O-] | 9.57% (active)
6 | CN1C(=O)N(C)C2C1NN=c1s/c(=C\C=C\c3ccccc3)c(=O)n12 (stereo not given) | 17.1%
7 | Cc1ccc(-c2nc(N3CCCNCC3)c3oc(-c4ccccc4)nc3n2)cc1 | -69.7% (active)
8 | O=C1NC(=O)C(=Cc2cc(-c3ccc(Cl)cc3)n(-c3ccccc3)n2)C(=O)N1 | 89.5%
9 | CC(C)C1CCC(C)C(C2(C#N)C(N)=NC(N)=C2C#N)C1=O (stereo not given) | 96.7%
10 | CC(=O)OC1CCC2(C)C(=CC3C4CCC(=O)C4(C)CCC32)C1 (stereo not given) | 91%
11 | Cc1nc2c3c(ncn2n1)Oc1c(c(=O)[nH]c2ccccc12)C3c1ccc(Cl)cc1 (stereo not given) | 98%
12 | O=[N+]([O-])c1cccc(-c2nc3sccn3c2-c2ccnc(NCCCNS(=O)(=O)c3ccc(Br)cc3)n2)c1 | 19.2%
13 | CCc1cc(Cc2cc(CC)cc(C(C)(C)C)c2O)c(O)c(C(C)(C)C)c1 | 58.1%
14 | CCCCCCCCCCCCCC[n+]1cccc(C(N)=O)c1 | -55.9% (active)
15 | COc1ccc(-c2nnc3c4[nH]cnc4ncn23)c(OC)c1 | 12.8%
16 | Clc1ccc(Nc2nnc(-c3ccc4c(c3)OCO4)o2)cc1 | 80.1%
17 | Cc1cc(/C=C2\SC(=Nc3ccccc3)N(C3CCCC3)C2=O)c(C)n1-c1ccc(Cl)cc1 | -27.3% (active)
18 | CC(=O)C1C(=O)C(=O)N(c2cccc([N+](=O)[O-])c2)C1=O (stereo not given) | 103%
19 | CCCCCCCCNC(=O)C(C)C | 99.7%
20 | OCC1OC2C(NC(=S)N2c2ccccc2)C(O)C1O (stereo not given) | 90.8%

Row | SMILES | growth
21 | CCCCCCCN(CCCCCCC)C(=N)c1ccc(OC)c2ccccc12 | -66.4% (active)
22 | CN1c2ccccc2S(=O)(=O)n2c(SCC(=O)Nc3nc4ccc(F)cc4s3)nnc21 | 105%
23 | COc1cc2c(cc1OC)CC[N+](CCC[N+](C)(C)C)=C2 | 90.1%
24 | COC(=O)C12C3C(=O)N(c4ccc(OC)cc4)C(=O)C3C(c3cn(-c4ccccc4)nc3C)N1[C@H](c1cn(-c3ccccc3)nc1C)[C@@H]1C(=O)N(c3ccc(OC)cc3)C(=O)[C@@H]12 (stereo not given in full) | 106%
25 | Clc1nc(Cl)c2ncn(C/C=C\Cn3cnc4c(Cl)nc(Cl)nc43)c2n1 | -70.2% (active)
26 | Cc1c(C(=O)/C=C/Nc2c(Cl)cc(S(N)(=O)=O)cc2Cl)sc2nc3ccccc3n12 | 101%
27 | Nc1nc(CSc2n[nH]c(N)n2)nc(Nc2ccccc2)n1 | 92.7%
28 | COc1cc(-c2nn(-c3ccc(C)cc3)cc2C(=O)O)ccc1O | 82.2%
29 | CCc1ccc(Nc2cc(C)c3ccc(O)cc3n2)cc1 | 33.9%
30 | CCCCc1ccc(NC(=O)C(F)(F)F)cc1 | 71.2%
31 | Cc1cccc2c(N)c3ccccc3nc12 | 9.2% (active)
32 | C#Cc1cccc(Nc2nc(Cl)nc3cc(NC(=O)CCl)ccc23)c1 | -45.8% (active)
33 | COc1cc(/C=N/Nc2ccc(Br)cc2)cc(OC)c1OC | 33%
34 | CC(=O)Nc1ccc(C=Nc2ccc3ccccc3c2)cc1 | 107%
35 | O=c1oc2ccccc2cc1-c1nn(-c2ccccc2)cc1/C=N/Nc1nc(-c2ccccc2)c(N=Nc2ccccc2)s1 | 58.1%
36 | CC[N+](C)(CC)CCO | 96.9%
37 | Clc1ccc(-c2c3ccc(=[N+]4CCCCC4)cc-3oc3cc(N4CCCCC4)ccc23)cc1 | -42.3% (active)
38 | O=C1NC(=O)C(Cn2cnc3ccccc32)N1 (stereo not given) | 95.8%
39 | Cn1c(=O)c(C#N)c(-c2ccco2)n2c(S(=O)(=O)Cc3ccccc3)nnc12 | 103%
40 | Cc1nn(-c2ccccc2)c(Cl)c1/C=C/C(=O)c1ccc(F)cc1 | 47.1%
